Structures are written as SMILES. The campaign covered roughly 310,000 compounds. About 14,000 (4.5%) showed an effect of 50% or more. The effect is printed as a negative number. Shown is part of a subset that was picked to be rich in strong results.
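Further: peak tail current of the secondary pulse compared with the same well before compound.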

human ether-à-go-go-related gene (hERG) potassium channel, sequence (Q12809 whole entry, looked up): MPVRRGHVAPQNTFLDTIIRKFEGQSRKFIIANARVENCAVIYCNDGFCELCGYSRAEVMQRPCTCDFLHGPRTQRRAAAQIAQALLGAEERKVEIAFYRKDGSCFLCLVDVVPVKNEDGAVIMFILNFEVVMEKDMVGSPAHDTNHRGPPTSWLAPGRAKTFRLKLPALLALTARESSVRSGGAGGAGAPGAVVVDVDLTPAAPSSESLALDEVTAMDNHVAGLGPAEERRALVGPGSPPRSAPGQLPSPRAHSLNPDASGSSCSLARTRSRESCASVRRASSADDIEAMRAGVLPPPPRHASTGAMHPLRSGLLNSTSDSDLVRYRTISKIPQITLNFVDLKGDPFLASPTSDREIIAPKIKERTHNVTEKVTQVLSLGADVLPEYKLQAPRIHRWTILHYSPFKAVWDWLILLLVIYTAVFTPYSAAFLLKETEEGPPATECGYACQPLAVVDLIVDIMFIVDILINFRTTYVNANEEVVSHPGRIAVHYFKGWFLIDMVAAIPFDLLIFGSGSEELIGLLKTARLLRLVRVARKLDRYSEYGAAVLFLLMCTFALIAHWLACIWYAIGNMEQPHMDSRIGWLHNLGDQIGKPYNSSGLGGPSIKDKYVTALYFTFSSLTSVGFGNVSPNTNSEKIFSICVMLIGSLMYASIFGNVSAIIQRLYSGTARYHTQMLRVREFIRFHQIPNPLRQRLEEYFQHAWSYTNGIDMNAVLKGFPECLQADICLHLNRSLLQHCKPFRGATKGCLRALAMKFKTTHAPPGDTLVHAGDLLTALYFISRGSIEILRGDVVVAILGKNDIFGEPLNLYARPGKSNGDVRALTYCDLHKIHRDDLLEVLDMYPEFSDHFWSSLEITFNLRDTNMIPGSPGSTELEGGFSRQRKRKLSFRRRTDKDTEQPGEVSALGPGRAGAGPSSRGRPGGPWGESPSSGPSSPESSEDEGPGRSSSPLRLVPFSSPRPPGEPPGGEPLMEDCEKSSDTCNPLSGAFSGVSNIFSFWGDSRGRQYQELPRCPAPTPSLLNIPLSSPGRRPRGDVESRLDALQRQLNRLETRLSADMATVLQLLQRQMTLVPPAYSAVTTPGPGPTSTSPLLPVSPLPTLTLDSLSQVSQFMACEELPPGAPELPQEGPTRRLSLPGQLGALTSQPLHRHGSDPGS

The assay concerns the target human ether-à-go-go-related gene (hERG) potassium channel (human, UniProt Q12809). As to the kind of experiment: primary screen, population patch clamp on CHO cells stably expressing hERG; higher = less effect of the substance.
`CCC(c1nnnn1C(C)(C)C)N1CCN(Cc2ccccc2OC)CC1.Cl` (stereo not drawn): the “hERG current change (%, negative = inhibition) at 10uM” value is on record as -19.2%.
The value for `C/C(N)=C(/C#N)C(=O)COC(=O)C1CCC(C(C)(C)C)CC1` (stereo not drawn) was -7.3%.
In the case of `CCOc1ccc(C(=S)N2CCOCC2)cc1`, the “hERG current change (%, negative = inhibition) at 10uM” value is reported as -13.2%.
As to `COc1cc2c(cc1NC(=O)c1cc(-c3cccnc3)nc3ccc(C)cc13)oc1ccccc12`, the “hERG current change (%, negative = inhibition) at 10uM” value was 8.86%.
On to `COc1ccc(C2=NN(C(=O)c3ccco3)C(c3cc4ccccc4nc3Cl)C2)cc1` (stereo not drawn), for which the “hERG current change (%, negative = inhibition) at 10uM” value is 8.45%.
The value for `O=C(NCC1CCCO1)C(c1cccs1)N(Cc1cccs1)C(=O)c1ccc(-c2ccccc2)[nH]1` (stereo not drawn) was 7.78%.
On to `CCCc1c(C)nc2ccc(OC)cc2c1SCCC(=O)O`, for which the “hERG current change (%, negative = inhibition) at 10uM” value was 10.4%.
The value for `O=C(Cn1cc(SCc2cccc(Cl)c2)c2ccccc21)N1CCOCC1` was -33.1%.
The value for `Cc1ccc2nc(-c3ccccc3)nc(SC(C)C(=O)NCc3cccs3)c2c1` (stereo not drawn) was 11.7%.
In the case of `Clc1ccccc1/C=C/C=N/Nc1nc(N2CCOCC2)nc(N2CCOCC2)n1`, the “hERG current change (%, negative = inhibition) at 10uM” value is recorded as -58.4%.
For the compound `CCCCN(CC)S(=O)(=O)c1ccc(C(=O)N(CCCN(C)C)c2nc3cc(C)cc(C)c3s2)cc1.Cl`, the “hERG current change (%, negative = inhibition) at 10uM” value was -73%.
The value for `COc1ccc(C(=O)/C=C/Nc2ccc(S(=O)(=O)Nc3cc(OC)nc(OC)n3)cc2)c(OC)c1` was 19.4%; that for `COc1cccc(CN2CCN(Cc3ccc4c(c3)OCCO4)CC2CCO)c1` (stereo not drawn) was -7.1%.
On to `c1ccc(-c2nc(C3CCCCC3)c3ccccc3n2)cc1`, for which the “hERG current change (%, negative = inhibition) at 10uM” value was determined as 10.7%.
For the compound `CCC(C)NC(=O)N[C@@H](Cc1ccccc1)C(=O)O` (stereo partly drawn), the “hERG current change (%, negative = inhibition) at 10uM” value came to -1.98%.
The value for `CN(C)C(=S)NC(=NCc1ccc([N+](=O)[O-])cc1)c1ccccc1` was -90.7%; that for `O=C(O)c1ccc(Cl)c(S(=O)(=O)N(Cc2ccccc2)c2ccc(F)cc2)c1` was 13.9%; that for `COc1ccc(-c2cc(=O)oc3cc(OC(C)C(=O)NCc4ccccn4)ccc23)cc1` (stereo not drawn) was -54.8%.
For `CC(OC(=O)c1nc(-c2ccccc2)n(-c2ccccc2)n1)C(=O)Nc1cc(Cl)cc(Cl)c1` (stereo not drawn), the “hERG current change (%, negative = inhibition) at 10uM” value was -6.35%.
Next, `CC(=O)Nc1ccc(NC(=O)CSc2nnc(-c3cccs3)n2N)cc1`: 1.15%.
The value for `COc1ccc(Cl)cc1NC(=O)NC1CCCCC1` was 10.3%; that for `COc1ccc(Cl)cc1NC(=O)CN(C)C(=O)c1ccc2n[nH]nc2c1` was -13.8%.
For the compound `Cl.OC(COc1ccc2c(c1)OCO2)CN1CCc2ccccc2C1` (stereo not drawn), the “hERG current change (%, negative = inhibition) at 10uM” value was determined as -28.5%.
Next, `COc1ccc(CCNC(=O)CSc2nnc3c(n2)[nH]c2ccc(F)cc23)cc1OC`: 12.8%; `Cl.O=C(O)c1cc(S(=O)(=O)N2CCN(C(c3ccccc3)c3ccccc3)CC2)ccc1Cl`: 14.7%; `CC(C)N(Cc1nc(-c2ccc(Cl)cc2)no1)C(=O)c1cccs1`: -8.63%.
Regarding `O=C(CNS(=O)(=O)c1ccc(Br)cc1)OCc1cc(=O)n2cc(Br)ccc2n1`, the “hERG current change (%, negative = inhibition) at 10uM” value is listed as -26%.
Next, `CC(NC=O)c1nc2ccccc2n1CCc1ccccc1` (stereo not drawn): 5.34%; `O=C(NCCCn1ccnc1)/C(=C\c1cccnc1)NC(=O)c1ccccc1F`: -17.7%.
The value for `O=C(NCC(=O)N(c1cccnc1)C(C(=O)NC1CCCC1)c1ccccc1F)c1ccco1` (stereo not drawn) was -0.301%; that for `CCCCCCC1NC(C(=O)O)CS1` (stereo not drawn) was -0.451%; that for `O=C(c1ccccc1)N1CCN(c2ncnc3sc4c(c23)CCC4)CC1` was -56%.
Next, `COCCNS(=O)(=O)c1ccc2c(c1)Cc1cc(S(=O)(=O)NCCOC)ccc1-2`: -22.1%; `CCOc1ccc(NC(=O)CN(C)C(=O)c2cc([N+](=O)[O-])ccc2N2CCOCC2)cc1OCC`: -52.5%; `CCCn1ncc(CN2CCCC(C(=O)c3cccc(OC)c3)C2)c1C` (stereo not drawn): -67.8%.
In the case of `CCc1ccc(-c2cc(C(=O)N/N=C/c3ccccn3)[nH]n2)cc1`, the “hERG current change (%, negative = inhibition) at 10uM” value amounted to -41.7%.
Take `CN(Cc1ccon1)C(=O)C1CCC(=O)N(Cc2ccc(Cl)cc2)C1` (stereo not drawn): the “hERG current change (%, negative = inhibition) at 10uM” value was -40.9%.
Regarding `CCCN(CC1CC1)C(=S)NC(=O)c1ccccc1Br`, the “hERG current change (%, negative = inhibition) at 10uM” value is recorded as -4.58%.
Next, `COc1cccc(CNC(=O)CCCn2ncn3c(cc4occc43)c2=O)c1`: -42.9%; `CCOC(=O)c1cnc2c(cnn2C)c1NCCCn1ccnc1`: -35.9%; `O=C(c1ccccc1)N1CCN(c2ccc(NCc3ccc4c(c3)OCO4)cc2)CC1`: -12.2%.
Next, `CC12CCC(C(=O)N(c3cccc(Cl)c3)C1=O)C2(C)C` (stereo not drawn): -4.23%.
Next, `O=[N+]([O-])c1ccc(S(=O)(=O)NCC(c2cccnc2)N2CCOCC2)cc1` (stereo not drawn): -22%.
Consider `CCN(CC)CCCn1c2c(c(SCC(=O)Nc3nc(C)cs3)nc1=O)CCC2`, for which the “hERG current change (%, negative = inhibition) at 10uM” value is reported as -42.6%.
Next, `O=C(/C=C/c1ccccc1)OCC(=O)N1CCCC1`: 0.185%.

The values above are taken from article PMC4336329 (PLoS ONE, 2015).
